The test system of assay [1] is Aerobactin synthetase IucA (Klebsiella pneumoniae). Kind of assay: inhibition of K. pneumoniae IucA enzyme – biochemical, Tocris library, absorbance (AID 1345561).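 Note: 100% = enzyme without compound and 0% = no enzyme.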 To be noted: purified IucA enzyme assay, absorbance (OD) read-out; stronger effect = lower value;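 tested at 8 µM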.
Assay [2] can be described thus: viability loss with induced miR-34 in A549 – imaging, A549 dox-inducible miR-34, nuclei and caspase counts, primary screen (AID 1347080;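 active = compounds whose cell count with miR-34 switched on is under 0.7 times the count with it off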). To be noted: A549 miR-34 inducible, Hoechst nuclei count, 48 h.
A short description of assay [3]: galactose survival enhancers in mitochondrial complex I cybrids – cell-based, galactose medium, ATP luminescence, primary screen (AID 1645843;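 active = z-score of at least 1.8 in each of two replicates, scored against plate mean and spread of sample wells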;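 note: positive z means more ATP and so rescue of galactose-driven cybrid death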). To be noted: complex I mutant cybrid cells, 72 h, stronger effect = higher value.
Assay [4] is described as follows: P. berghei load reduction in hepatocytes – cell-based, HepG2, luciferase luminescence, HepG2 viability, primary screen (AID 624349; in the data active = parasite load remaining mostly below about 12%, no sharp cut-off; inactive = mostly above about 10%;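 note: 100% = mean of DMSO negative control wells on the same plate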). To be noted: P. berghei liver stage in HepG2, luciferase luminescence, concentration not given here; parasite load remaining: stronger effect = lower value; viability: measured here: HepG2 viability without parasites.
Assay [5] in a line: signal quenchers or enhancers, Cy5 substrate/SSB – biochemical, NIH Clinical Collection, E. coli SSB, artefact control for HCV NS3 helicase inhibitor project (AID 743268). To be noted: Cy5-oligo bound E. coli SSB, fluorescence interference.
Assay [6] has as its system Hepatitis C virus NS3 helicase. Briefly: blockers of NS3h binding to DNA – biochemical, fluorescence polarization, NIH Clinical Collection, primary screen (AID 743270). To be noted: NS3 helicase binding to Cy5-dT15 DNA, stronger effect = higher value, concentration not given here. (In fluorescence polarisation assays a small probe gives low polarisation when free and higher when bound to something large.)

In assay [7] the target is Single-stranded DNA-binding protein (Escherichia coli (strain K12)) (UniProt P0AGE0). Briefly: SSB-ssDNA binding inhibitors – biochemical, fluorescence polarization, NIH Clinical Collection, counter-screen for HCV NS3 helicase inhibitor project (AID 743271; in the data active = inhibition above about 28%). To be noted: E. coli SSB-DNA binding, stronger effect = higher value, concentration not given here.
A short description of assay [8]: compounds distorting NS3 helicase fluorescence signal – biochemical, NIH Clinical Collection, artefact control for HCV NS3 helicase inhibitor project (AID 743272).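 Note: HCV NS3 helicase with a Cy5 labelled single stranded DNA probe.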 To be noted: fluorescence interference counterscreen, HCV NS3 helicase assay; stronger effect = lower value. (In general: A counterscreen serves to expose hits that act by an unwanted route or on another target.)

The nature of assay [9]: MELAS cybrid and Rieske KO viability enhancers – cell-based, MELAS cybrids, Rieske KO mouse fibroblasts, CellTiter-Glo, primary screen (AID 1508586;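 active = mean z-score across replicates of 1.96 or higher in either the MELAS or the Rieske mutant cell line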;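 note: z relative to plate mean and SD of compound and empty wells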). To be noted: low glucose.
Assay [10] can be described thus: compounds altering circadian rhythm period length – cell-based, LOPAC library, luminescence reporter (AID 2774).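 Note: values are relative to mean of DMSO wells on each plate.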 To be noted: circadian reporter cells, at 7 µM, actives lie on both sides.
Setting [11] is: stronger effect = lower value, cell number ratio, induced over uninduced.
The mark [12] stands for this setting: measured here: relative caspase fold change +Dox/-Dox.
The mark [13] stands for this setting: measured here: total cells with miR-34 induction, stronger effect = lower value.
[14] abbreviates: measured here: total cells without miR-34 induction.

Structures are written as SMILES. Several values for one entry are separate records, joined by “and”; a condition that tells them apart may be missing. Equal entries are not always repeated. Activity calls are given as the source filed them. Unless noted, the rule behind the calls is not given here.

Turning to `Cc1ccc2c(c1)Cc1c(C(=O)NC3CCCCC3)nn(-c3ccc(Cl)cc3Cl)c1-2`, the remaining activity in [1] is 103% (inactive). Also, the fold change is 0.986 (inactive) in assay [2] (setting [11]) and 1.35 in [2] (setting [12]). Also, the values for the cell count in assay [2] (setting [13]) and in assay [2] (setting [14]) were 8570 and 8690, respectively. In assay [3], the z-score was -0.01 (inactive).

In the case of `Oc1ccc2c3c1O[C@H]1c4[nH]c5ccccc5c4C[C@@]4(O)C(C2)N(CC2CC2)CC[C@]314`, the parasite load remaining in assay [4] is 46.5% (inactive). Also, the viability in [4] stood at 62.3%. Also, the fluorescence ratio was 0.91 (inactive) in [5] and 0.89 (inactive) in assay [8]. The inhibition in assay [6] was -1.19% (inactive); in [7] it was -0.1% (inactive). Also, in assay [1], the remaining activity is 101% (inactive). In addition, the fold change in assay [2] (stronger effect = lower value) was 1.03 (inactive); in [2] (setting [12]), 0.989. Also, the figures for the cell count in assay [2] (setting [13]) and in assay [2] (setting [14]) were 8920 and 8700, respectively. The z-score in assay [3] is 0.53 (inactive).

With `CCCN(C/C=C/I)C1CCc2ccc(O)cc2C1` (stereo not drawn), in assay [1], the remaining activity was 102% (inactive). The fold change in assay [2] (setting [11]) was 0.904 (inactive); in [2] (setting [12]), 0.638. Besides, the cell count in assay [2] (setting [13]) is 8360; in [2] (setting [14]), 9250. The z-score in [3] is -0.23 (inactive).

In the case of `Cc1nnc2ccc(-c3cccc(C(F)(F)F)c3)nn12`, the remaining activity in assay [1] is 126% (inactive). In addition, the fold change in [2] (stronger effect = lower value) was 0.912 (inactive); in assay [2] (setting [12]), 0.497. The cell count is 9060 in assay [2] (setting [13]) and 9940 in assay [2] (setting [14]). In addition, the z-score in [3] is 0.155 (inactive).

`C[C@@H]1O[C@@H](O[C@@H]2C[C@@H](O)[C@]3(CO)[C@H]4[C@H](O)C[C@]5(C)[C@@H](C6=CC(=O)OC6)CC[C@]5(O)[C@@H]4CC[C@]3(O)C2)[C@H](O)[C@H](O)[C@H]1O`: the remaining activity in assay [1] is 107% (inactive). Moreover, the fold change was 0.807 (inactive) in assay [2] (setting [11]) and 1.91 in assay [2] (setting [12]). For the same molecule, the cell count was determined as 346 in assay [2] (setting [13]) and 430 in assay [2] (setting [14]). In addition, the z-score in assay [3] is -0.765 (inactive).

In the case of `Cc1cccc(C(C)c2cnc[nH]2)c1C` (stereo not drawn), in assay [1], the remaining activity was 123% (inactive). Besides, the z-score is 0.00954 (inactive) and -0.104 (inactive) and -0.218 (inactive) in assay [9] (MELAS cybrid survival, CellTiter-Glo 48 h, stronger effect = higher value); 0.0551 and -0.0823 and -0.0306 in assay [9] (Rieske KO mouse fibroblast survival, CellTiter-Glo 72 h); -0.255 (inactive) in assay [3].

Regarding `CCC[C@@H]1CC2=CC(=O)CC[C@]2(C)[C@H]2CC[C@@]3(C)[C@@H](CC[C@@]3(O)CCC(=O)O)[C@H]12`, the remaining activity in [1] was 116% (inactive). Further, the fold change in assay [2] (setting [11]) is 0.926 (inactive); in [2] (setting [12]), 0.977. The cell count worked out at 7340 in assay [2] (setting [13]) and 7920 in assay [2] (setting [14]). Besides, the z-score in assay [3] is 0.06 (inactive).

With `CC(C)n1cnc2c(C(=O)N[C@H]3CN4CCC3CC4)cc(Cl)cc21`, in [1], the remaining activity was 102% (inactive). Further, the fold change in [2] (setting [11]) was 0.928 (inactive); in assay [2] (setting [12]), 0.88. For the same molecule, the cell count in assay [2] (setting [13]) was 8010; in assay [2] (setting [14]), 8630. Besides, in [3], the z-score was 2.03 (inactive).

In the case of `CC(C(=O)OC1CC2CCC(C1)N2C)c1ccc(Br)cc1` (stereo not drawn), the remaining activity in assay [1] is 87.5% (inactive). The fold change was 0.964 (inactive) in assay [2] (setting [11]) and 0.964 in [2] (setting [12]). Besides, the figures for the cell count in assay [2] (setting [13]) and in assay [2] (setting [14]) were 8760 and 9090, respectively. Besides, the z-score in [3] is -0.795 (inactive).

On to `C=C(C)CN1CC[C@]23c4c5ccc(O)c4O[C@H]2c2[nH]c4ccccc4c2C[C@@]3(O)C1C5`, for which the parasite load remaining in assay [4] was 2.83% (inactive). The molecule further returned a viability in assay [4] of 29.3%. Moreover, the values for the fluorescence ratio in assay [5] and in [8] were 0.95 (inactive) and 0.93 (inactive), respectively. Also, the results for the inhibition in assay [6] and in assay [7] were -1.97% (inactive) and 1.97% (inactive), respectively. The remaining activity in [1] is 92% (inactive). The fold change in assay [2] (stronger effect = lower value) was 0.859 (inactive); in [2] (setting [12]), 0.814. Moreover, the cell count in assay [2] (setting [13]) was found to be 5020; in [2] (setting [14]), 5850. The z-score in assay [3] is -0.785 (inactive).

As to `S=C=Nc1cccc(C2(N3CCCCC3)CCCCC2)c1`, the period change in assay [10] is 0.05 h (inactive). Also, the remaining activity in assay [1] was 122% (inactive). Also, the fold change in assay [2] (setting [11]) was 0.942 (inactive); in [2] (setting [12]) it was 0.732. Besides, the cell count in assay [2] (setting [13]) came out at 9100; in assay [2] (setting [14]) it was 9670. The z-score in [3] was 0.62 (inactive).

As to `CC(C)(Cc1c[nH]c2ccc(Cl)cc12)NCCOc1ccccc1OCC1CC1`, the remaining activity in [1] was 119% (inactive). Further, the fold change was 0.921 (inactive) in assay [2] (setting [11]) and 1.09 in [2] (setting [12]). Also, the cell count was 226 in assay [2] (setting [13]) and 246 in assay [2] (setting [14]). In assay [3], the z-score was -1.23 (inactive).

The remaining activity is the signal under treatment as a percentage of the control signal. The viability is a read-out of living cells in per cent, often relative to untreated cells. For orientation: inhibition means the drop in the measured response relative to a control, in per cent.

Values taken from PubChem BioAssay.
